Most compounds without a hit are left out; they make up all but 2.4% or so of the library.
L929 necroptosis – L929 zVAD cell death inhibition; L929 zVAD necroptosis rescue, ATP luminescence, 24 h; with zVAD 60 µM; viability rescue, % at 10 µM; 220,000 compounds, 0.38% hits; AID 1377;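 active means activation, scaled between plate controls, above about 75%, limit read from the data; inactive means activation under that limit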;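 further: 0% = zVAD with DMSO and 100% = DMSO alone without zVAD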
PERK inh – inhibitors of human PERK kinase. Q9NZJ5. CHO PERK-DD fusion, SEAP luminescence translation reporter. inhibition, % at 5.6 µM. 220,000 compounds, 0.17% hits. AID 1416;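 active means inhibition above the mean inhibition of all tested compounds plus 3 SD, set separately per screening campaign, cut at about 2.9% in these data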;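 further: PERK kinase domain activated by AP20187 dimerizer at 100 nM; 0% = DMSO with dimerizer and 100% = rapamycin at 8.4 µM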
WT yeast gro inh – growth inhibition of WT yeast, mitochondrial fusion screen. inhibition, % at 10 µM. mitochondrial fusion phenotypic screen, WT strain. 190,000 compounds, 2.1% hits; in the data active means inhibition above about 58%; tested in S. cerevisiae
TNF death inh – TNF-alpha cell death inhibition in Jurkat FADD-/- cells | Jurkat FADD-/- TNF necroptosis rescue, ATP luminescence, 24 h; 0 = TNF only, 100 = no-TNF cells | activation (protection from cell death), % at 10 µM | 220,000 compounds, 0.068% hits;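 active means activation, meaning protection from cell death, of at least 50% relative to plate controls; inactive means activation below 50%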;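 further: necroptosis triggered by 40 ng/mL TNF-alpha added together with compound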
Redox H2O2 prof – compounds producing H2O2 with reducing agent – biochemical, NIH compound library profiling, artefact control for MLSCN library redox annotation, primary screen | DTT-dependent redox cycling H2O2, phenol red/HRP absorbance; 100% = 100 µM peroxide control, 0% = buffer | activation, % at 10 µM | 200,000 compounds, 0.03% hits;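 active means activation of at least 50% relative to the plate's high and low controls in the primary single-dose screen; inactive means activation below 50%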;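 further: compound incubated with DTT at 0.8 mM final as the reducing agent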
PKD1 kinase inh – blocks activity of human protein kinase D1; inhibition, % (no concentration beside the values); AID 797; PKD1 kinase fluorescence polarization assay; 200,000 compounds, 0.056% hits; Q15139; in the data active means inhibition above about 50%
Numbers without * were called inactive; / = not tested or not shown.

SMILES	L929 necroptosis	PERK inh	WT yeast gro inh	TNF death inh	Redox H2O2 prof	PKD1 kinase inh
CCC(CC)C(=O)c1c[nH]c(C(=O)NCc2ccco2)c1	-0.2	0.5	61.1*	-1.0	-3.9	-4.3
CCOC(=O)c1ccc(NC(=O)Nc2cccc(C)n2)cc1	68.2	-0.2	11.0	1.4	-1.4	-9.9
O=C(NC(=S)NCCC1=CCCCC1)c1ccccc1Br	0.9	0.5	64.2*	0.5	-0.8	3.0
OCCN1CCN(c2ncnc3c2c(-c2ccccc2)cn3-c2ccc(Br)cc2)CC1	-0.9	-1.2	84.7*	9.2	5.5	3.9
COc1cc2c(cc1NC(=O)c1cccc(F)c1)CCCC2	-0.1	-1.8	37.6	0.4	-0.8	1.4
CCC(=O)Nc1ccc(Br)c(Cl)c1	0.1	1.8	90.6*	-0.2	0.4	-7.4
Cc1ccc(-c2nnc3n2CCCCC3)cc1	-0.3	0.5	73.8*	-1.1	0.1	-4.2
S=C(NCCSCc1ccc(Cl)cc1Cl)Nc1ccccc1	0.1	1.1	79.8*	-6.8	2.3	-1.3
COc1ccc(C(=O)COC(=O)c2ccc(OC)c(OC)c2)cc1OC	2.1	-0.7	14.2	2.8	0.3	-7.4
Cc1ccccc1NC(=S)Nc1cccc2cnccc12	-0.7	0.0	38.8	-1.7	-1.6	-2.1
C/C=C(/C)C(=O)O[C@H]1[C@@H](O)c2c(ccc3ccc(=O)oc23)OC1(C)C	-0.7	-0.4	-18.4	-1.1	0.5	-8.3
CN(C)C(=S)SCCn1c(N)nc(N(C)C)nc1=O	1.0	1.9	/	0.7	/	/
Cc1cc(-c2ccccc2)nc2cc(C(=O)N(Cc3ccccc3)Cc3ccccc3)nn12	-0.4	-0.6	74.9*	-7.2	1.1	-4.0
C=C(C)COc1ccc(-c2n[nH]c(C)c2Oc2ccccc2OC)c(O)c1	0.6	-0.5	10.5	1.4	-0.5	-1.5
O=C(/C=C/c1ccc(Cl)cc1Cl)NCCSCc1ccccc1	0.5	1.0	58.5*	0.7	0.0	-2.3
Cc1cccc(Oc2ccc(Cl)cc2N)c1	-0.1	0.1	16.0	-3.2	-0.4	-1.3
O=C(COC(=O)c1ccccc1Br)NCCC1=CCCCC1	2.1	-0.3	-10.7	0.8	-0.1	-12.7
Cc1c(NS(=O)(=O)c2ccc(NCCN3CCOCC3)c([N+](=O)[O-])c2)c(=O)n(-c2ccccc2)n1C	-0.5	0.3	7.2	-0.2	-0.8	-0.2
CC12CCC(C(=O)NCCCN3CCOCC3)(C(Br)C1=O)C2(C)C (stereo not drawn)	1.0	0.9	/	2.3	/	/
CCOC(=O)C1(S(=O)(=O)c2ccccc2)CCN(Cc2ccc(Cl)cc2)CC1	0.5	0.0	-0.6	-1.4	-4.4	-4.6
OC(CNCc1cccc(Br)c1)c1ccccc1 (stereo not drawn)	0.4	0.4	-16.3	2.5	-0.4	-3.3
CC(C)NC(=S)NC(=O)c1ccc(-c2ccccc2)cc1	0.1	0.4	66.9*	3.1	-0.1	2.9
Cc1ccc(NC(=S)N2CCCC(O)C2)cc1 (stereo not drawn)	-1.6	0.6	14.2	-1.0	-4.1	-1.2
Cc1ccc(C(=O)NCCSCc2ccc(Cl)cc2Cl)cc1[N+](=O)[O-]	0.1	0.1	38.5	1.6	1.5	2.6
Cc1c[nH]c(=O)c([N+](=O)[O-])c1	0.3	3.8*	/	4.8	/	/
SMILES	L929 necroptosis	PERK inh	WT yeast gro inh	TNF death inh	Redox H2O2 prof	PKD1 kinase inh
Cc1cccc(NC(=O)Nc2ccc(S(N)(=O)=O)cc2)c1	1.8	2.7	/	5.0	/	/
CN(C)CCCNc1cc(C(C)(C)C)nc2c(-c3ccc(Cl)cc3)cnn12	5.5	0.6	/	-27.3	/	/
CNc1ccccc1C(C)(C)c1cc(-c2cccc(Br)c2)no1	-1.2	1.1	72.7*	-4.0	-1.4	-4.0
CCC1(C)OCC(Cn2c3ccccc3c3ccccc32)O1 (stereo not drawn)	-0.5	2.0	60.9*	-1.1	5.1	-7.8
COC(=O)c1cc2nc(-c3ccccc3)cc(C)n2n1	-0.2	-0.6	14.8	4.8	0.6	-8.6
Cc1c2cc(O)c(=O)cc-2oc2cc(O)c(O)cc12	1.1	0.7	35.9	-2.6	0.5	-9.7
CC1=C(C(=O)Nc2ccccc2)C(c2sccc2C)n2nnnc2N1 (stereo not drawn)	1.5	-0.4	-2.4	-1.3	0.1	-2.5
COc1cc(CNCc2ccccc2)c(Br)cc1OC1CCCC1	-0.1	-0.5	28.8	1.6	-0.3	6.0
CCN1/C(=C/c2ccc3cc(C)ccc3[n+]2CC)Sc2cc(C)c(C)cc21	16.7	-0.1	91.6*	-8.5	0.0	-21.3
O=C(Nc1ccccc1C(=O)NC(Cc1ccccc1)C(=O)NC1CCCCC1)c1ccccc1 (stereo not drawn)	-0.2	0.1	5.2	2.7	-0.2	1.2
COC(=O)c1cc2c(ccn2-c2ccc(F)cc2)n1Cc1ccc(OC)cc1	-0.3	0.7	-21.0	2.6	1.8	-13.9
CCSC1=NC(C)(C)C=C(/C=C/c2ccc(Cl)cc2Cl)N1	0.3	-1.6	59.9*	-3.9	-0.1	9.2
COc1ccc(C(C)=O)cc1CSc1nc2ccccc2c(=O)n1-c1ccccc1C	0.9	-0.2	61.1*	0.2	0.2	-5.4
CCOC(=O)c1c(C2CC2)csc1NC(=O)COC(=O)CCS(=O)(=O)c1ccc(C)cc1	-0.3	0.4	0.3	-1.2	-0.1	-6.4
OC(CNCc1ccc(-c2ccccc2)cc1)c1ccccc1 (stereo not drawn)	7.0	-0.1	60.3*	-3.0	-1.3	-5.6
COc1ccc(C(=O)NCC(=O)OCC(=O)c2ccc3c(c2)NC(=O)CO3)cc1	2.1	1.4	-1.6	-1.1	-1.9	-4.2
CN(C)c1cc(N/N=C\c2ccccc2)nc(N(C)C)n1	8.1	-0.6	58.7*	0.7	-0.2	-8.4
O=C(CN1CCN(C(c2ccccc2)c2ccccc2)CC1)N1N=CCC1c1ccccc1 (stereo not drawn)	0.2	0.7	/	67.7*	/	/
O=C(CSc1nnnn1-c1ccc(Cl)cc1)N1CCc2ccccc2C1	-0.3	-0.7	81.2*	-0.1	-0.7	3.8
CCN(CC)c1ccc(/C=N/Nc2nc3ccccc3[nH]2)cc1	49.8	-1.7	78.5*	7.5	0.0	-5.9
Cc1ccc(C(=O)N2CCN(c3ccccc3Cl)CC2)cc1[N+](=O)[O-]	0.0	-0.1	76.0*	0.5	-2.4	-3.7
COc1cc(CNCCc2ccccc2)cc(Cl)c1OCc1ccccc1	1.0	-0.8	81.9	1.8	-0.6	-10.7
O=C(CN1CCC(C(=O)c2cccc(Cl)c2)CC1)Nc1ccc(C(=O)O)cc1	2.8	-0.3	-13.5	0.7	-1.5	0.1
COc1ccc(OC)c(CC(NC(C)=O)C(=O)NC2CCN(c3nc(OC)nc(OC)n3)CC2)c1 (stereo not drawn)	0.2	-0.3	-8.2	0.0	0.3	-0.7
